Screening data (PubChem)
Most compounds without a hit are left out; they make up all but 21% or so of the library.
D3 antag – blocks the human D3 dopamine receptor. P35462. D3R cells, DiscoveRx beta-arrestin luminescence, antagonist mode; stronger effect = lower value. max response, negative = inhibition, %. hit rate 2.5% among 360,000; in the data active means max response below about -50%; inconclusive means no clear call, values can overlap the other calls
Target sequence (P35462 whole entry, looked up): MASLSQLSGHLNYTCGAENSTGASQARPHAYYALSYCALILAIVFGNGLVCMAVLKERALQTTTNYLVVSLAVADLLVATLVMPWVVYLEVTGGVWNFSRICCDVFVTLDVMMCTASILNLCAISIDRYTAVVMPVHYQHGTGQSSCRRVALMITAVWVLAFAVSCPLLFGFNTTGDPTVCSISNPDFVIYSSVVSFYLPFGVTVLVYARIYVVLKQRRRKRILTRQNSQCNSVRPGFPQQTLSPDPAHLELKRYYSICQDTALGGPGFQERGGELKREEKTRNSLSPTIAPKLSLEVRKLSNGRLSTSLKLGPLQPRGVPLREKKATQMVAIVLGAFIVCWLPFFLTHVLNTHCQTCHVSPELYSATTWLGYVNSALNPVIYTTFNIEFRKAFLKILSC
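Cells plated overnight at 1500 cells/well, then exposed to library compounds with dopamine controls for 90 minutes at 37 degrees C. DiscoveRx reagent added for 30–60 minutes at room temperature; luminescence read, quantitative HTS format.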
TDP1 cell CPT – growth inhibition of DT40 Tdp1-/-;hTDP1 cells with camptothecin (screen for TDP1 inhibitors); hit rate 12% among 420,000; chicken DT40 Tdp1-/-;hTDP1 cells + 20 nM CPT, ATP luminescence, 48 h; Potency, µM (doses to about 46.2 µM), actives largely listed as inhibitors; further: nearly all actives have a fitted effect of over 55% in size
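Chicken DT40 Tdp1-/- cells stably complemented with human TDP1 were seeded at 400 cells/well in medium containing 20 nM camptothecin, exposed to pin-transferred compounds, and grown at 37 °C for at least 48 hr. Viability was read as ATP luminescence.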
ClpP mod – qHTS Assay for Activators of ClpP | ATP-dependent Clp protease proteolytic subunit (Bacillus subtilis (strain 168)), P80244 | Potency, µM (highest dose often 57.5 µM) | purified B. subtilis ClpP, FRET peptide cleavage, 20 min | hit rate 1.9% among 340,000; active means well fitted falling curve with a large enough effect; inconclusive means small, poorly fitted or top-dose-only effect; inactive means no such curve, though single readings can be large or run the other way; further: the source files actives as falling curves though it sought activators and does not explain the sign; nearly all actives have a fitted effect of over 65% in size
Target sequence (P80244 whole entry, looked up): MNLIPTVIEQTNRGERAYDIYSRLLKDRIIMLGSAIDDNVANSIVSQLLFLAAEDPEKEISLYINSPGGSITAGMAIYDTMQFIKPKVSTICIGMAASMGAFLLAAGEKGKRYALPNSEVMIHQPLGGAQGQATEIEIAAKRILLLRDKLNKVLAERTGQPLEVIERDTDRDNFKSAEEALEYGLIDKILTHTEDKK
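ClpP 10 microg/mL final, pH 8 Tris/KCl buffer with BSA, glycerol, Tween-20; compound pinned in; FRET-FV substrate; RT 20 min; Ex320/Em430; ΔFRET vs ADEP 5.8 microM, DMSO, no enzyme.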
IL-1B inflam inh – blocks inflammasome-driven IL-1 beta release | activity change, % at 57.5 µM | hit rate 4.7% among 360,000 | AID 743279 | THP-1 LPS/ATP IL-1B secretion, AlphaLISA, 16 h; stronger effect = lower value; in the data active means activity change below about -50%; inconclusive means mostly about -30% to -49%
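Secreted IL-1B measured by AlphaLISA bead assay after 16 h compound exposure of THP-1 cells; compounds (final up to 57.5 uM) added 1 h before LPS (250 ng/mL) and ATP (1.25 mM) stimulation; lower signal means less secretion.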
TDP1 cell noCPT – qHTS for Inhibitors of human tyrosyl-DNA phosphodiesterase 1 (TDP1): qHTS in cells in absence of CPT | hit rate 15% among 420,000 | DT40 Tdp1-/- hTDP1 cells, no CPT, ATP luminescence, 48 h | Potency, µM (titrated, usually from 46.2 µM), most hits filed as inhibitors; further: nearly all actives have a fitted effect of over 55% in size
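Growth kinetics read by CellTiter-Glo luminescence after ≥48 hr at 37 °C. Cells: DT40 Tdp1-/- stably carrying human TDP1, 400 per well, compound exposure in the absence of CPT (DMSO vehicle).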
D3 ag – agonists of human D3 dopamine receptor; hit rate 0.58% among 410,000; max activation, %; D3R DiscoveRx beta-arrestin cells, luminescence, 90 min; in the data active means max activation above about 30%
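Agonist-mode cell screen: cells plated at 1500/well and incubated overnight at 37 °C, then exposed to library compounds for 90 min at 37 °C. Detection reagent was added for 30–60 min at room temperature, and luminescence was read.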
Hits are given with their value; – = inactive; ? = inconclusive; · = no result given. Unless noted, the call rests on the fitted dose curve; in most records, active means well fitted inhibition curve with a large enough effect; inconclusive means small, poorly fitted or top-dose-only effect; inactive means flat fitted curve, though single readings scatter.

SMILES	D3 antag	TDP1 cell CPT	ClpP mod	IL-1B inflam inh	TDP1 cell noCPT	D3 ag
CC(C)(C)C(=O)NC(=S)NNC(=O)c1ccc(-c2ccccc2)cc1	?	3.3µM	–	–	2.1µM	–
O=C(NC1CC1)c1cccc(NC(=O)C2CC2)c1	–	–	–	–	–	–
COc1cc(/C=N/NC(=O)CC23CC4CC(CC(C4)C2)C3)cc(Br)c1OCC(=O)N(C)C	–	20.6µM	–	–	18.4µM	–
O=C(Nc1ccc(S(=O)(=O)N2CCCCCC2)cc1)c1cc(=O)c2ccccc2o1	·	?	–	·	?	–
CC(C)Cn1cc(NC(=O)NCc2ccccc2Cl)c2ccccc2c1=O	·	?	–	·	18µM	–
Cc1cc(C)n(-c2ncnc3sc(C)c(C)c23)n1	–	–	32µM	–	–	–
O=C(CSc1nc2ccccc2s1)Nn1cnnc1	–	18.4µM	–	–	–	–
CCOc1ccc(NC(=S)Nc2cc(C)[nH]n2)cc1	–	–	·	–	–	–
O=C(CCCC(=O)c1ccccc1)NCc1ccccc1	–	–	–	–	–	–
CCc1nnc(NC(=O)c2ccc(S(=O)(=O)N(C)c3ccccc3)cc2)o1	–	12µM	–	–	4.6µM	–
CCCc1cc(=O)[nH]c(SCC(=O)NC2CCCc3ccccc32)n1 (stereo unspecified)	–	–	–	–	–	–
CC(=O)OCC(=O)c1ccc2ccn(C(C)=O)c2c1	–	–	35µM	–	–	–
O=C(CSc1ccncc1)NCC1Cc2cccc(-c3cncnc3)c2O1 (stereo unspecified)	·	?	·	·	–	·
C/C(=N\NC(=O)c1ccc([N+](=O)[O-])cc1)c1cccc([N+](=O)[O-])c1	?	–	·	–	–	–
CCCc1ccc2oc(C(=O)N(Cc3ccncc3)CC3CCCO3)c(C)c2c1 (stereo unspecified)	–	?	–	-84.6	18.4µM	–
COc1ccc(C[C@H]2CN3C(=NC[C@@H]3C(C)C)N2CCNC(=O)CCC2CCCCC2)cc1	?	8.2µM	–	-56	7.3µM	–
COc1cc(Cl)c(C)cc1NC(=O)c1cc(CN2CCOCC2)on1	·	?	–	·	?	–
O=C(CCC1N=C2c3ccccc3N=C(SCc3ccc(F)cc3)N2C1=O)NC1CCCCC1 (stereo unspecified)	·	21µM	–	·	10µM	–
Cc1ccc(-n2c(-c3ccccc3)cc(=O)nc2C)cc1	–	–	–	–	–	–
Cc1cccc(-n2c(C)nc3cc(C(=O)NCCN4CCOCC4)ccc32)c1	–	–	–	–	–	–
COC(=O)c1ccc2nc(-c3ccc(F)cc3)c(CC3CCCCC3)n2c1	–	26µM	–	–	21µM	–
COc1ccc(Nc2ncnc3sccc23)cc1	–	–	·	–	?	–
CN(C)c1ccc(CNC(=O)c2ccc(NC(=O)c3nsc4ccccc34)cc2)cc1	·	–	–	·	?	–
CCOc1ccccc1N1CCN(C(=S)Nc2ccc(S(=O)(=O)Nc3ncccn3)cc2)CC1	?	–	–	–	–	–
c1ccc(C2=Nc3c(ccc4ccccc34)C(c3ccncc3)=NN2)cc1	–	8.2µM	·	–	20.6µM	–
SMILES	D3 antag	TDP1 cell CPT	ClpP mod	IL-1B inflam inh	TDP1 cell noCPT	D3 ag
CCCn1c(Cc2ccccc2)nnc1SC(C)C(=O)NC1CC1 (stereo unspecified)	–	–	–	–	–	–
CSc1ccc(CNC(=O)c2cc3c(=O)n(Cc4ccco4)ccc3nc2C)cc1	·	29µM	–	·	23µM	–
CCS(=O)(=O)c1ccc(O)c(NC(=O)Nc2ccccc2OC)c1	–	–	·	–	–	–
CCOC(=O)c1c(C)oc2c1c(CN1CCN(CCO)CC1)c(O)c1ccccc12	–	?	·	-97.8	?	–
COc1ccc(N2CC(C(=O)N3CCc4ccccc43)CC2=O)cc1 (stereo unspecified)	–	–	–	–	–	–
COc1ccc(NC(=O)/C(C#N)=C/c2ccc(C)o2)cc1	·	–	–	·	?	–
Cc1cc(C)cc(NC(=O)CN2CCN(c3ccccc3)CC2)c1	–	–	–	–	?	–
CCOc1ccc(S(=O)(=O)NN=C(C)c2cccnc2)cc1	–	–	–	–	–	–
COC(=O)[C@@]12C[C@@H](CC(=O)NCc3cccs3)C(=O)N(Cc3ccc4c(c3)OCO4)C1=CCC(C)(C)C2	–	?	–	–	?	–
COc1ccccc1-c1cc2nc(C)cc(C)n2n1	–	–	·	–	–	–
CCSc1nnc(-c2cccc(S(=O)(=O)N(C)C)c2)n1-c1cc(OC)ccc1OC	–	14µM	–	–	?	–
COc1cc(/C=C2\SC(N3CCC(C)CC3)=NC2=O)ccc1O	–	–	14µM	-56	?	–
CC1CCN(S(=O)(=O)c2ccc3c(c2)CC(C)N3C(=O)C2CCC2)CC1 (stereo unspecified)	–	21µM	–	–	16µM	–
N#C/C(=C\c1ccc(N2CCOCC2)o1)c1ccccc1	–	10µM	–	-84	?	–
CCOc1ccc(CNC(=O)c2ccc(Sc3ccc(C)cc3)c(NC(C)=O)c2)cc1	–	?	–	–	20.6µM	–
CN(Cc1cnn(Cc2ccccc2)c1)C(=O)c1cccc(S(=O)(=O)N2CCOCC2)c1	–	7.3µM	–	–	5.8µM	–
O=C1c2cc(Cl)ccc2-c2c(O)cc(Cl)cc21	?	?	·	-74.4	14.6µM	–
